The values below come from PubChem BioAssay (NCATS).

A number with no mark means an inactive call. Results filed as inconclusive are left out. Calls of active or inactive are those of the source. Unless noted, the call rests on the fitted dose curve; in most records, active means well fitted inhibition curve with a large enough effect; inconclusive means small, poorly fitted or top-dose-only effect; inactive means flat fitted curve, though single readings scatter.

Test [1] is described as follows: Drug repurposing screens with cells derived from glioblastoma tumor samples (AID 1345199). Further: nearly all actives have a fitted effect of over 40% in size. Further: potency means the concentration at half of the fitted maximal effect. On activity, negative = cell killing: on the % scale 0 is the no-effect control and ±100 the full control effect. The following applies: GBM patient neurospheres viability, ATP luminescence, 48 h. The method, boiled down:
(§1)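 Four patient lines of CD133+ GBM neurospheres were screened at several concentrations; hits were retested in those lines plus three slower-growing GBM lines, using 48-hour treatment and ATP-based viability.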

In a further test the test system is astro (control astrocytes). Described as above. The following applies: viability, ATP luminescence, 48 h; series mostly up to 45.9 µM. In short, it runs like this:
as §1

Test [2] has as its target Nuclear receptor subfamily 1 group I member 2 (Rattus norvegicus) (UniProt Q9R1A7). Kind of test: qHTS assay for small molecule activators of the rat pregnane X receptor (rPXR) signaling pathway (AID 651751; call rule not given here; further: 0% is about no effect). The following applies: rPXR reporter cells, luciferase (One-Glo), 24 h.
A short description of test [3]: qHTS assay for small molecule activators of the human pregnane X receptor (PXR) signaling pathway (AID 720659; call rule not given here; further: 0% is about no effect). The note with it: DPX-2 HepG2 CYP3A4-luciferase, 24 h; series mostly up to 92.3 µM. (Quantitative high-throughput screening tests each substance at several concentrations.)
The mark [4] stands for this setting: at 45.9 µM (top of the series), tumour line B.
Setting [5] is: at 45.9 µM (top of the series), tumour line D.
Where [6] appears, read: at 46 µM (top of the series), tumour line A.
Setting [7] is: at 46.1 µM (top of the series), tumour line C.

Sequence of Nuclear receptor subfamily 1 group I member 2 (Rattus norvegicus) (Q9R1A7 whole entry, looked up): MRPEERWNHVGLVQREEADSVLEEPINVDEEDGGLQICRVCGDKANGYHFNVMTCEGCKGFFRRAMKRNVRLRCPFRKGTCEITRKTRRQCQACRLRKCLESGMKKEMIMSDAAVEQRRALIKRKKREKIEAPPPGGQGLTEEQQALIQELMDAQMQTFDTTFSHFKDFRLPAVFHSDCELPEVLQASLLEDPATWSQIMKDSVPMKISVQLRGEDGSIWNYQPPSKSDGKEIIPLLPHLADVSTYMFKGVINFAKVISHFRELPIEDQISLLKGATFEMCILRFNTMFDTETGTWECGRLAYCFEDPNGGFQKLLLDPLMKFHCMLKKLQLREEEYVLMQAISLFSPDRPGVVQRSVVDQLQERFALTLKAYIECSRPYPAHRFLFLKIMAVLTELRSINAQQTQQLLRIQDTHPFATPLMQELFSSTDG

Turning to `Cn1sc(Cl)cc1=O`, the activity, negative = cell killing is -15.7% in test [1] (setting [4]), -11.3% in test [1] (setting [5]), -21.6% in test [1] (setting [6]) and -21.9% in test [1] (setting [7]). The Potency entry in the test with astro was “inactive”.

For `CNc1ccc(C(=O)CC(O)CCC(C)C2OC(=O)CC(O)CC(=O)CC(O)CC(O)CC(O)CC(O)CC3(O)CC(O)C(C(=O)OC)C(CC(O[C@@H]4O[C@H](C)[C@@H](O)[C@H](N)[C@@H]4O)/C=C/C=C/C=C/C=C/C=C/C=C/C=C/C2C)O3)cc1` (some centres not stated), the activity, negative = cell killing is -16.2% in test [1] (setting [4]), 9.06% in test [1] (setting [5]), -20.9% in test [1] (setting [6]) and -13.4% in test [1] (setting [7]). Also, the Potency result with astro is “inactive”.

For the molecule `FC(F)OC(F)(F)C(F)Cl` (configuration not stated), the activity, negative = cell killing in test [1] (setting [4]) was -9.16%; in test [1] (setting [5]), 6%; in test [1] (setting [6]) it was -21%; in test [1] (setting [7]), -2.93%. In the test on astro, the Potency entry is “inactive”.

Turning to `C[C@H]1CC[C@]2(NC1)O[C@H]1C[C@H]3[C@@H]4CC[C@H]5C[C@@H](O)CC[C@]5(C)[C@H]4CC[C@]3(C)[C@H]1[C@@H]2C`, the values for the activity, negative = cell killing in test [1] (setting [4]), in test [1] (setting [5]) and in test [1] (setting [7]) were -14.5%, -28.2% and -9.91%, respectively. Also, the Potency in test [1] (tumour line A) was 8.91 µM (active). The Potency result in the test with astro is “inactive”.

As for `Clc1ccccc1Cl`, the activity, negative = cell killing was -2.22% in test [1] (setting [4]), -8.63% in test [1] (setting [5]), -3.16% in test [1] (setting [6]) and -0.0025% in test [1] (setting [7]). Further, the Potency entry in the test with astro was “inactive”. Moreover, the max response in test [2] is 6.34%. In addition, in test [3], the outcome was inactive.

As to `C[C@]12CC[C@H](OS(=O)(=O)O)CC1=CC[C@@H]1[C@@H]2CC[C@]2(C)C(=O)CC[C@@H]12`, the activity, negative = cell killing is 3.89% in test [1] (setting [4]), -2.35% in test [1] (setting [5]), -29.4% in test [1] (setting [6]) and -15.3% in test [1] (setting [7]). The Potency entry in the test on astro was “inactive”.

With `CC(C)Nc1ccc(Nc2ccccc2)cc1`, in test [1] (setting [7]), the activity, negative = cell killing is -13.8%. For the same molecule, the Potency in test [1] (tumour line A) is 11.2 µM (active); in test [1] (tumour line B), 17.8 µM (active); in test [1] (tumour line D), 20 µM (active); with astro it was 22.4 µM (active).
